Screening data from PubChem.
Rows were chosen to be rich in hits. Some 4.5% of all compounds tested hit in one or more screens of this group.
DAX1 inh-1: DAX1 (NR0B1) inhibitors on StAR promoter, primary screen, cell-based, luminescence, SF-1 (NR5A1), full-length DAX-1; HEK293T StAR-luciferase reporter, SF-1/DAX-1 repression relief; inhibition, % at 6.8 µM; 370,000 tested, 1.1% active; AID 652010, 2013;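 active = inhibition above the mean over all tested compounds plus 3 SD, cut at about 3.6% in these data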;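 note: higher inhibition means more luminescence from relief of DAX-1 repression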
GAA850 FXN act: FXN promoter activators, primary screen, cell-based, luciferase luminescence, HEK293 lucGAA850; HEK293 lucGAA850 FXN promoter luciferase reporter, 24 h; percent of 10 µM SAHA response; activation, % at 6 µM; 360,000 tested, 0.56% active;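 active = activation above the average of all compounds screened plus 3 SD, cutoff fixed separately per campaign, cut at about 7.5% in these data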
hcDAF12 agonist: H. contortus DAF-12 nuclear receptor activators, primary screen, cell-based, luminescence, HEK293, lit1-tk-luc reporter; 370,000 tested, 1.4% active; HEK293 hcDAF-12 lit1-tk-luc reporter; 0% DMSO, 100% Δ7-dafachronic acid; AID 652067, 2013; activation, % at 6.8 µM;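 active = activation above the mean of all tested compounds plus 3 SD, cut at about 5.5% in these data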
ssDAF12 agonist: S. stercoralis DAF-12 nuclear receptor activators, primary screen, cell-based, luminescence, HEK293, GRIP1 co-expression, lit1-tk-luc; HEK293 ssDAF-12/GRIP1 lit1-tk-luc reporter; % of 3 µM dafachronic acid response; activation, % at 6.8 µM; 370,000 tested, 1% active; AID 652126, 2013;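 active = activation above the mean over all tested compounds plus 3 SD, cut at about 0.9% in these data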
hgDAF-12 ag: H. glycines DAF-12 receptor agonists, primary screen, cell-based, luminescence, HEK293, GAL4 fusion, UAS-luciferase. 370,000 tested, 1.8% active. Nuclear hormone receptor DAF-12 (Heterodera glycines), GAL4 fusion. activation, % at 6.8 µM. AID 687014, 2013. HEK293 GAL4-hgDAF12 UAS-luciferase reporter, agonist luminescence; normalized to butyrate control;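 active = activation above a cutoff set at the mean of all screened compounds plus 3 SD, cut at about 10% in these data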
DAX1 inh-2: DAX1 (NR0B1) inhibitors, primary screen, cell-based, HEK293, Gal4-DAX1, luciferase luminescence | AID 504766, 2011 | inhibition, % at 6.75 µM | Nuclear receptor subfamily 0 group B member 1 (Homo sapiens), P51843 | HEK293 Gal4-DAX1 luciferase reporter | 340,000 tested, 0.99% active;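 active = inhibition above the mean over all tested compounds plus 3 SD, cut at about 4.2% in these data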;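 note: inhibition shows as a rise in luminescence from relieved DAX1 repression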
Target sequence (P51843 207-470 limits assumed): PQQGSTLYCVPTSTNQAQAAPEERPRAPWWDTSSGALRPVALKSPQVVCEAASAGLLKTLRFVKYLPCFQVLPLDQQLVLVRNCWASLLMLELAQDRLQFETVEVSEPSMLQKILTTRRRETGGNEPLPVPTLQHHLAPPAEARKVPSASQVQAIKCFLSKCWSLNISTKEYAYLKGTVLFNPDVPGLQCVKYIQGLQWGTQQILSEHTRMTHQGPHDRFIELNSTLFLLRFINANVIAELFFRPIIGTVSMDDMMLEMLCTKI
GAA30 counter: GAA30 FXN promoter activators, confirmation, counter-screen for GAA850 frataxin promoter activator project, cell-based, luminescence, HEK293, lucGAA30, triplicate; shares compounds with GAA850 FXN act; HEK293 lucGAA30 FXN promoter luciferase, 24 h; DMSO = 0%, 5 µM ipriflavone = 100%; 1,900 tested, 66% active; activation, % at 6 µM;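 active = mean activation above the mean of solvent-only control wells plus 3 SD, cut at about 22% in these data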;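 note: counterscreen of GAA850 promoter hits where activity marks nonselective or luminescence artifacts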
GAA850 confirm: FXN GAA850 promoter activators in reporter cells, confirmation, cell-based, luminescence, HEK293 lucGAA850, triplicate; AID 588351, 2011; shares compounds with GAA850 FXN act; 1,900 tested, 86% active; activation, % at 6 µM; HEK293 lucGAA850 FXN promoter luciferase reporter, 24 h; 100% = activation by SAHA;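 active = mean activation above a set limit taken from the primary screen, cut at about 8% in these data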
Numbers stand for hits; i = inactive; nt = not tested or not shown.

SMILES	DAX1 inh-1	GAA850 FXN act	hcDAF12 agonist	ssDAF12 agonist	hgDAF-12 ag	DAX1 inh-2	GAA30 counter	GAA850 confirm
COc1cccc(NC(=O)c2ccc3nc(C)sc3c2)c1	i	7.6	5.8	i	i	5.5	119.5	40.3
COc1ccc(/C=C/S(=O)(=O)NCc2ccc(F)cc2)c(CNC(=O)OC(C)(C)C)c1	i	nt	i	i	i	nt	nt	nt
O=C(CSc1nc(-c2ccc(F)cc2)cs1)N1CCOCC1	i	8.1	i	i	i	i	74	27
CCCCOCCCNC(=O)C[C@@H]1C[C@]2(C(=O)OCC)CCC3=C2N(CCC3)C1=O	i	nt	i	i	i	nt	nt	nt
COC(=O)C1CN(Cc2ccc(OC)cc2)CCS(=O)(=O)N1Cc1ccc(Cl)cc1 (stereo unspecified)	i	nt	i	i	i	nt	nt	nt
O=C(NNC(=O)c1ccccc1O)c1ccc(Cl)cc1	i	i	i	i	i	i	nt	nt
O=C(N/N=C\c1cc(Br)cs1)c1ccncc1	i	i	i	i	i	i	nt	nt
C[C@H](CO)N1C[C@H](C)[C@H](CN(C)S(=O)(=O)c2ccc(Cl)cc2)OCc2ccccc2-c2c(n(C)c3ccccc23)C1=O	i	12.3	i	i	i	i	i	9.8
O=C(NCCc1c[nH]c2ccccc12)c1c(Cl)nc2sccn12	i	7.7	i	i	i	i	46.0	22.9
COc1cc2c(cc1OC)-c1cc(NC3CCCCC3)nc(=O)n1CC2	i	10	i	i	i	i	i	11
Cc1ccc(O)c(C2=Nc3ccccc3N=C(c3cccc([N+](=O)[O-])c3)C2)c1	i	i	i	i	i	i	nt	nt
CCC(O)(CC)C(=O)NN(C(=O)Nc1csc2c1CCCC2)c1ccccc1	i	9.4	i	i	i	i	i	i
CCCN1C(=O)/C(=C/c2cc(C)n(C)c2C)SC1=Nc1ccc(OC)cc1	i	15	i	i	i	i	i	12
CC1(C)CC1C(=O)Nc1ccc([N+](=O)[O-])cc1Br (stereo unspecified)	i	7.8	i	i	i	i	i	i
c1cc(-c2cc3c(o2)CCCC3OCCN2CCOCC2)cs1 (stereo unspecified)	i	nt	i	i	i	nt	nt	nt
CCN(CC)S(=O)(=O)c1ccc(OC)nc1	i	11	i	i	i	i	i	i
O=C(NC1CCCCN(Cc2ccc(Cl)cc2)C1=O)c1cccc(F)c1 (stereo unspecified)	i	nt	i	i	i	nt	nt	nt
N#CCSc1nc(N)c(C#N)c(C2CCCCC2)c1C#N	i	11	i	i	i	i	i	19
CN[C@H]1C[C@H]2c3[nH]c4c(-c5cccc(C)c5)cccc4c3CCN2C[C@H]1[C@H](C)O	i	nt	i	i	i	nt	nt	nt
O=C(N/N=C/c1cnc(N2CCCCC2)s1)c1ccc(Cl)cc1	i	i	i	i	i	i	nt	nt
C=C1C[C@H](O[C@@H]2O[C@H](CO)[C@@H](O)[C@H](O)[C@H]2O)[C@@H]2[C@H](OC(=O)[C@H]2C)[C@H]2[C@H](C)[C@H](O)C[C@@H]12	i	i	i	i	i	i	nt	nt
CC(C)c1cc(C(=O)Nc2cc(Br)ccc2O)no1	i	9.9	i	i	i	i	96.8	33.2
COc1ccccc1NC(=O)CN1CCC(n2c(C)nc3cc(F)ccc32)CC1	i	9.1	i	i	i	i	i	7.8
CCn1c(COc2ccc(C)cc2)nnc1SCc1cccc(C(F)(F)F)c1	i	nt	i	i	i	nt	nt	nt
COc1cc2c(=O)[nH]c3cc([N+](=O)[O-])ccc3c2cc1[N+](=O)[O-]	i	i	i	i	i	i	nt	nt
SMILES	DAX1 inh-1	GAA850 FXN act	hcDAF12 agonist	ssDAF12 agonist	hgDAF-12 ag	DAX1 inh-2	GAA30 counter	GAA850 confirm
CCOC(=O)c1cnc2c(-c3ccccc3)c(C)nn2c1N	i	i	i	i	i	i	nt	nt
CCOc1ccccc1N1CC(C(=O)NCCOc2ccccc2OC)CC1=O (stereo unspecified)	i	i	i	i	i	i	nt	nt
CC(C)Cc1nnc(NC(=O)c2cc3c(s2)CCC3)s1	i	8.2	i	i	i	i	94.6	28.8
COC(=O)[C@@]12CCCCC3=C1N(CCC3)C(=O)[C@H]2CC(=O)NCc1ccc(C)o1	i	nt	i	i	i	nt	nt	nt
COC(=O)[C@]12C[C@H](CC(=O)N3CCN(C(=O)c4ccco4)CC3)C(=O)N(Cc3ccccc3)C1=C[C@H](C1CCCC1)O[C@@H]2C	i	nt	i	i	i	nt	nt	nt
N#Cc1c(N)nc2c(c1-c1ccccc1)CCC2	i	8.2	i	i	i	i	62.0	35.4
COc1ccc(C2CC(C(F)(F)F)n3ncc(C(=O)NCC4CCCO4)c3N2)cc1OC (stereo unspecified)	i	8.2	i	i	i	i	i	11
CC[C@@]12C(=O)N(c3cccc(Br)c3)C(=O)N1[C@H](c1ccc(OC)cc1)[C@@H]1C(=O)N(C(C)(C)C)C(=O)[C@@H]12	i	11.0	i	i	i	i	39.1	9.2
CCS(=O)(=O)N1Cc2ccccc2CC1C(=O)NC(C)C12CC3CC(CC(C3)C1)C2 (stereo unspecified)	i	12	i	i	i	i	27	14
CCNc1cc2n(c(=O)n1)CCc1cc(OC)c(OC)cc1-2	i	9.9	i	i	i	i	i	i
CCOc1cc(-c2nc3ccccc3s2)ccc1O	i	9.4	i	i	11.2	i	98.7	28.7
COc1ccc(-c2nnc3sc(C4CCCCC4)nn23)cc1OC	i	8.8	i	i	i	i	i	10.6
COc1ccc(OCCOc2ccc(C)nc2[N+](=O)[O-])cc1	i	7.7	i	i	i	i	78	24
